Assay results reported in PubChem BioAssay (EPA / NIEHS).
“And” between values parts separate entries of the source, which are not always exact repeats. Identical values can stand only once. The source made the active and inactive calls. How the source made its calls: active means hit-call score of the fitted dose curve at least 0.9, where 1 is the maximum; inactive means score below 0.9.

Test: ATG_PBREM_CIS: Attagene CIS-FACTORIAL HepG2 Assay for human Phenobarbital-responsive Enhancer Module (PBREM) (AID 2282955)
Conditions: HepG2 PBREM cis-reporter, Attagene multiplexed transcription; actives raise or lower the signal
Experimental: ATG_CIS is a cell-based, multiplexed-readout assay that uses HepG2, a human liver cell line, with measurements taken at 24 hours after chemical dosing in a 24-well plate.ATG_PBREM_CIS is one of 52 assay component(s) measured or calculated from the ATG_CIS assay. It is designed to make measurements of mRNA induction, a form of inducible reporter, as detected with fluorescence intensity signals by Reverse transcription polymerase chain reaction (RT-PCR) and Capillary electrophoresis technology.Data from the assay component ATG_PBREM_CIS was analyzed into 1 assay endpoint. This assay endpoint, ATG_PBREM_CIS, was analyzed with bidirectional fitting relative to DMSO as the negative control and baseline of activity. Using a type of inducible reporter, measures of mRNA for gain or loss-of-signal activity can be used to understand the reporter gene at the transcription factor-level as they relate to the gene NR1I3. Furthermore, this assay endpoint can be referred to as a primary readout, because this assay has produced multiple assay endpoints where this one serves a reporter gene function. To generalize the intended target to other relatable targets, this assay endpoint is annotated to the nuclear receptor intended target family, where the subfamily is non-steroidal.
Human liver HepG2 cells are transiently transfected with multiple reporter transcription units (MRTUs) in 6-well plates using FuGene 6 reagent (Roche; 3 ml FuGene/1 mg DNA). The MRTU constructs are regulated by a cis-regulating element (promoter). […] A major difference between the CIS and TRANS system is that in CIS activities of endogenous TFs are measured, whereas the TRANS assay evaluates changes in activities of exogenous, chimeric NR-Gal4 proteins. […] At the end of 24 hour incubation, total RNA was isolated using TriZol reagent (Invitrogen). The isolated RNA is then reverse-transcribed using oligo(dT) primer and Mo-MLV reverse transcriptase (Invitrogen) with DNAse I (Ambion) treatment for 30 min. The one-tenth of the produced cDNA was amplified by PCR using Taq DNA polymerase (Invitrogen) and two reporter sequence-specific primers. The PCR products were fluorescently labeled by primer extension with 6-arboxyfluorescein (6-FAM) 5'-labeled reporter sequence-specific primer (2 min at 95 C, 20 s at 68 C and 10 min at 72 C) and these products were digested with 5U of HpaI (New England Biolabs) for 2h at 37 C. The fragments were purified using Qiaquick PCR columns (Qiagen), analyzed on an ABI 3130xL genetic analyzer (Applied Biosystems) with peak positions identified by using a set of X-rhodamine (ROX)-labeled MapMarker1000 molecular weight standards (BioVentures). The raw capillary electrophoresis data was processed using Attagraph software (Attagene).
In the case of `Cn1cc(-c2ccccc2)c(=O)c(-c2cccc(C(F)(F)F)c2)c1`, the outcome is reported as “inactive”. For `C=CCc1ccc2c(c1)OCO2`, the outcome was “inactive”. With `CC(C)(OOC(C)(C)c1ccccc1)c1ccccc1` the AC50 was 25.3 µM (active). For `COc1cc(C=O)cc2c1[C@H](COC(N)=O)[C@]1(OC(C)=O)ON2C[C@H]2[C@@H]1N2C(C)=O`, the outcome was “inactive”. In the case of `CCOc1cccc(C2(N3CCN(c4ccccc4)CC3)CCC(C)CC2)c1` (stereo not given), the outcome is reported as “inactive”. In the case of `COC(=O)c1ccccc1N`, the outcome is reported as “inactive”. With `CCCCC(CC)COC(=O)c1ccc(C(=O)OCC(CC)CCCC)c(C(=O)OCC(CC)CCCC)c1` (stereo not given) the outcome was “inactive”. For `OCCCBr`, the outcome was “inactive”. For `Cc1ccc(N)c(N)c1`, the outcome was “inactive”. For `c1ccc2c(c1)-c1cccc3cccc-2c13`, the outcome was “inactive”. In the case of `O=C(O)C1C2CCC(O2)C1C(=O)O` (stereo not given), the AC50 is reported as 160 µM (active). For `c1ccc(N=Nc2ccccc2)cc1`, the outcome was “inactive”. For `CCC[CH2][Sn]([Cl])([CH2]CCC)[CH2]CCC`, the outcome was “inactive”. For `CS(=O)(=O)NC(=O)c1cc(Oc2ccc(C(F)(F)F)cc2Cl)ccc1[N+](=O)[O-]`, the outcome was “inactive”. In the case of `O=[N+]([O-])c1ccc(Oc2ccc(Cl)cc2Cl)cc1`, the AC50 is reported as 22.5 µM (active). With `N#CC(Br)Br` the outcome was “inactive”. With `CCNS(=O)(=O)C(F)(F)C(F)(F)C(F)(F)C(F)(F)C(F)(F)C(F)(F)C(F)(F)C(F)(F)F` the AC50 was 96.5 µM (active) and 61.9 µM (active) and 34.7 µM (active). For `OCCCl`, the outcome was “inactive”. In the case of `CC(C)(C)C(O)(CCc1ccc(Cl)cc1)Cn1cncn1` (stereo not given), the outcome is reported as “inactive”. In the case of `COC(=O)Nc1nc2ccccc2[nH]1`, the outcome is reported as “inactive”. In the case of `Cc1cc(N=Nc2ccccc2C)ccc1N`, the AC50 is reported as 33.4 µM (active). In the case of `[As]#[In]`, the outcome is reported as “inactive”. In the case of `CCC12COCN1COC2`, the outcome is reported as “inactive”. For `Nc1ccc(Cl)cc1N`, the outcome was “inactive”. With `C[C@]12C=CC3=C4CCC(=O)C=C4CC[C@H]3[C@@H]1CC[C@@H]2O` the outcome was “inactive”. For `c1ccc2c(c1)oc1ccccc12`, the outcome was “inactive”. In the case of `Nc1ccc(N=Nc2ccccc2)cc1`, the AC50 is reported as 67.3 µM (active). With `Cc1ccc(N=C=O)cc1N=C=O` the outcome was “inactive”. With `C1=Cc2cccc3cccc1c23` the outcome was “inactive”. In the case of `CNC(=O)Oc1cccc2c1OC(C)(C)C2`, the outcome is reported as “inactive”. With `Nc1ccc([N+](=O)[O-])cc1` the outcome was “inactive”. With `Clc1ccc(C(c2ccc(Cl)cc2)C(Cl)Cl)cc1` the AC50 was 56.8 µM (active). In the case of `CC(C)N(Cc1ccccc1)C(=O)C(C)(C)C`, the outcome is reported as “inactive”. In the case of `CCOC(=O)[C@]1(c2ccccc2)Oc2ccccc2[C@@H]1N`, the AC50 is reported as 9.64 µM (active). For `CCN(CC)CCO`, the outcome was “inactive”. In the case of `O=P(OCCCl)(OCCCl)OCCCl`, the outcome is reported as “inactive”. For `CCCCCCCCOC(=O)c1ccc(C(=O)OCCCCCCCC)c(C(=O)OCCCCCCCC)c1`, the outcome was “inactive”. For `Cc1ccc([N+](=O)[O-])cc1`, the outcome was “inactive”. In the case of `CC(O)CCO` (stereo not given), the outcome is reported as “inactive”. For `Nc1ccc(Oc2ccc(N)cc2)cc1`, the outcome was “inactive”.
